Results reported in the supplement of paper PMC3545927.
Some of the results follow. The true hit rate is not given.

Biological target: furin, P09958
Assay: furin cleavage Z-score vs untreated control; higher = more cleavage, active = 3.5 or more, inactive = 1 or less, 8 variable residues between constant flanks
Outline: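 Magnetic beads held 8-mer peptides by the N-terminus, each fused to a cDNA oligonucleotide, and purified furin was added for 7.5, 15 or 30 min. Released DNA was sequenced after PCR adapter tagging. The cleavage Z-score is the log count relative to furin-free reactions, lowess-adjusted and divided by median absolute deviation.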
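Further: purified furin at 1:10 enzyme:substrate in 50 mM HEPES pH 7.5.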

Chain of furin, P09958 (P09958 whole entry): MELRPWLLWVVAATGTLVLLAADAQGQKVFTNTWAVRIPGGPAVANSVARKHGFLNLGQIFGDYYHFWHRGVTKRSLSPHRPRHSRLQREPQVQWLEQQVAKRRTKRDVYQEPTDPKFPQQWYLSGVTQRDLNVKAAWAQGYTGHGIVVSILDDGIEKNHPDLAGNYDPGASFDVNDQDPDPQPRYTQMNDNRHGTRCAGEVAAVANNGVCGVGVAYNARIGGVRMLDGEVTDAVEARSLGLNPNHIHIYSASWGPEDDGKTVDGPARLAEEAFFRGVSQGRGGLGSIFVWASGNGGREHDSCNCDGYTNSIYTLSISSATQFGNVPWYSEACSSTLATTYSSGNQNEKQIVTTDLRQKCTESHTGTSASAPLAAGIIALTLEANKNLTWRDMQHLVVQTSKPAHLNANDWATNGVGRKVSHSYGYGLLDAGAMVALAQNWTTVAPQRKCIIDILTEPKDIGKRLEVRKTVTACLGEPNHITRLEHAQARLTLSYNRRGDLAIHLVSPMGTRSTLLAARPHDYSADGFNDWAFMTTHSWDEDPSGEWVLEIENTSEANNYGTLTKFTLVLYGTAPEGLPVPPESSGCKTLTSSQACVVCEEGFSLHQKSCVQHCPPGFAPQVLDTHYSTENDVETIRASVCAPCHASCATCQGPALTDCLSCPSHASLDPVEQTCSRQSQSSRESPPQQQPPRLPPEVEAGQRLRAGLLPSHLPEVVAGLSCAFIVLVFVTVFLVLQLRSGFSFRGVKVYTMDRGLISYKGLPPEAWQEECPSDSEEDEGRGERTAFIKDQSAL

Sequence | furin cleavage Z-score (7.5 min) | furin cleavage Z-score (15 min) | furin cleavage Z-score (30 min)
CADEECSQHLAGNASASA [HC1671] | 0.117 (inactive) | 0.56 (inactive) | -0.0902 (inactive)
CAEAVTSTWVAGNASASA [HC2163] | 1.01 | -0.993 (inactive) | -0.235 (inactive)
CAYTPCSGSWAGNASASA [HC1829] | -0.863 (inactive) | -0.615 (inactive) | -0.179 (inactive)
CAEVHTSTWVAGNASASA [HC2195] | 0.614 (inactive) | -0.225 (inactive) | 1.53
CARPDRSSQGAGNASASA [FS-3016] | -1.72 (inactive) | -1.8 (inactive) | -1.46 (inactive)
CARPPRPAQGAGNASASA [FS-2057] | -0.496 (inactive) | -0.739 (inactive) | -0.973 (inactive)
CARWGRSAQGAGNASASA [FS-3130] | 4.05 (active) | 4 (active) | 4.18 (active)
CAAFKIMSGEAGNASASA [HC1093] | -0.371 (inactive) | -0.656 (inactive) | -1.3 (inactive)
CARVRREDTPAGNASASA [FS-3125] | 7.61 (active) | 7.5 (active) | 6.22 (active)
CARVRRSTAEAGNASASA [FS-2388] | 12.5 (active) | 12.2 (active) | 8.54 (active)
CAAGRRSEAEAGNASASA [FS-1877] | -2 (inactive) | -1.75 (inactive) | -0.59 (inactive)
CADPSHITAEAGNASASA [HC1249] | -0.448 (inactive) | -0.687 (inactive) | -1.36 (inactive)
CARFKRWKAEAGNASASA [FS-1853] | 3.27 | 4.72 (active) | 6.24 (active)
CARFKKFATEAGNASASA [FS-1700] | 0.401 (inactive) | 0.983 (inactive) | -0.463 (inactive)
CAFTAGYSGGAGNASASA [HC1646] | -0.828 (inactive) | -0.656 (inactive) | -0.88 (inactive)
CAESPCHRPSAGNASASA [HC2337] | 1.16 | 0.888 (inactive) | -0.202 (inactive)
CATTPCSGSYAGNASASA [HC1929] | -0.34 (inactive) | -0.574 (inactive) | 0.025 (inactive)
CASTICSAHLAGNASASA [HC2504] | 1.31 | -0.501 (inactive) | 1.12
CAVPGAVYTFAGNASASA [HC552] | -0.518 (inactive) | 0.509 (inactive) | -0.772 (inactive)
CARALRSVSRAGNASASA [FS-2641] | -0.658 (inactive) | -0.337 (inactive) | 0.074 (inactive)
CARTDRSSDRAGNASASA [FS-1796] | -0.725 (inactive) | -1.9 (inactive) | -1.59 (inactive)
CARVRRAAQGAGNASASA [FS-2105] | 8.98 (active) | 8.61 (active) | 7.68 (active)
CARALRSSGTAGNASASA [FS-1944] | -0.0204 (inactive) | -0.353 (inactive) | 0.495 (inactive)
CARSCRAAQAAGNASASA [FS-3076] | 0.547 (inactive) | 1.19 | 1.76
CAPAAYAAQGAGNASASA [HC781] | 0.244 (inactive) | 1.54 | 0.00948 (inactive)
CARVRRQLDRAGNASASA [FS-3174] | 10.3 (active) | 12.6 (active) | 9.92 (active)
